Assay outcomes (PubChem)
In the library only some 3.5% were active in any assay of this set; here they are far more common.
TMEM16A inh: blocks the mouse calcium-activated chloride channel TMEM16A. normalized B-score (activity score, 25-100; higher = stronger inhibition) at 10 µM. HEK293 TMEM16A/YFP iodide influx fluorescence, ionomycin. actives 1.2% (n = 310,000). AID 588511. Q8BHY3;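 active = ratio plate-corrected score three or more library SD toward inhibition, starting fluorescence score within five deviations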;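 also: score derived from kinetic fluorescence span divided by baseline fluorescence per well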
Target sequence (Q8BHY3 whole entry, looked up): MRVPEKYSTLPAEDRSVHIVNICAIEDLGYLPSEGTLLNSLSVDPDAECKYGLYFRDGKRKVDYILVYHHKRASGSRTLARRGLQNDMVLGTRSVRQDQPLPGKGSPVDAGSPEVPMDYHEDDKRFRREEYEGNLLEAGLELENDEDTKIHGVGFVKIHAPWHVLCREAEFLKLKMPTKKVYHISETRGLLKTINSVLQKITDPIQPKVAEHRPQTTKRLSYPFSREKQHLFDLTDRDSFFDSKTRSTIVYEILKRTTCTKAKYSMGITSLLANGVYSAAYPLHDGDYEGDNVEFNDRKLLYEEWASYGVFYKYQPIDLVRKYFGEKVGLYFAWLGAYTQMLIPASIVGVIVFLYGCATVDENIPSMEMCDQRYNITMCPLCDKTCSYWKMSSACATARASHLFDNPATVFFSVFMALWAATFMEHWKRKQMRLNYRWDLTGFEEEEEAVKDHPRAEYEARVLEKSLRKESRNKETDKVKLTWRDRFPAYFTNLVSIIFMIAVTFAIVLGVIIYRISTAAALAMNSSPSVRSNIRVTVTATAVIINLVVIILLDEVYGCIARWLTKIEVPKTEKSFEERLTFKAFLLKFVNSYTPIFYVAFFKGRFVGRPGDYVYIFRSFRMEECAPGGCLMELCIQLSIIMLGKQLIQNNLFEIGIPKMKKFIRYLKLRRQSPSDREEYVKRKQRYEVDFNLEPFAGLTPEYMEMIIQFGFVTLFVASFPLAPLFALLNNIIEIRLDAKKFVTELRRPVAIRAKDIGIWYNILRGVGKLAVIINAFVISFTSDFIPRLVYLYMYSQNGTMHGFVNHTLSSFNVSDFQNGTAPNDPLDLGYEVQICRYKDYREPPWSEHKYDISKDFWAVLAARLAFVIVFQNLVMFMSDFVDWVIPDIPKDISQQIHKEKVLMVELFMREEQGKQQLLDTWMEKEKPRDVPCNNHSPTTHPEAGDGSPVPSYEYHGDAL
Kir21 inh: blocks the mouse Kir2.1 inward-rectifier potassium channel; HEK293-Kir2.1, FluxOR thallium flux fluorescence; active compounds read low; B-score at 10 µM; actives 0.85% (n = 310,000); AID 1672;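 active = fluorescence ratio B-score at or below minus 3 SD of library scores, with starting-brightness B-score within 2 SD, cut at about -4.2 in these data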;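 also: channel flux triggered by added potassium and thallium sulfate stimulus; B-score of peak minus minimum fluorescence over baseline after thallium stimulus; more negative B-score means stronger Kir2.1 block with less thallium influx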
KCNK9 inh: human KCNK9 channel inhibition. Q9NPC2. AID 488922. HEK293 KCNK9, FluxOR thallium flux fluorescence; active compounds read low. actives 1.2% (n = 310,000). B-score at 10 µM;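 active = ratio B-score over 3 SD below the library mean, with starting fluorescence within 5 SD of its mean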;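 also: negative B-score means less thallium flux so channel inhibition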
ANO1 activ: activators or potentiators of mouse TMEM16A chloride channel. actives 0.3% (n = 340,000). HEK293 TMEM16A/YFP-H148Q/I152L, iodide quench fluorescence; active compounds read low. B-score at 10 µM. Q8BHY3;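 active = fluorescence-ratio B-score plate-corrected deviation score at least 3 library SD below zero, with starting fluorescence score within 5 deviations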;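 also: channel opened by trigger with iodide after compound preincubation; score built on the fluorescence ratio of max minus min over baseline; more negative score means more quench and so TMEM16A activation or potentiation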
KCNK3 inh: human KCNK3 channel inhibition, primary screen. AID 602410. B-score at 10 µM. actives 0.84% (n = 340,000). CHO-KCNK3 thallium flux, FluxOR fluorescence; active compounds read low;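 active = B-score under library mean minus 4 SD, starting fluorescence ratio at most library mean plus 5 SD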;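 also: more negative B-score means stronger inhibition of thallium flux through KCNK3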
Starred values were filed as active, the others as inactive.

How did CCC1CCCCN1CCCNC(=O)CN1C(=O)COc2ccccc21 (configuration not stated) do in these assays?
TMEM16A inh: inactive; Kir21 inh: 0.1; KCNK9 inh: inactive; ANO1 activ: inactive; KCNK3 inh: inactive

Results for C/C(=N\N=C(N)N)c1cc(Cl)ccc1Cl ?
TMEM16A inh: inactive; Kir21 inh: -5.8*; KCNK9 inh: inactive; ANO1 activ: inactive; KCNK3 inh: inactive

Results for Cc1cccc(C)c1Nc1nnc(SCc2cc([N+](=O)[O-])cc3c2OCOC3)s1 ?
TMEM16A inh: inactive; Kir21 inh: -2.8; KCNK9 inh: -6.7*; ANO1 activ: inactive; KCNK3 inh: inactive

What do the screens show for `COc1ccc(S(=O)(=O)N2CCOC2CNC(=O)C(=O)NCCCn2ccnc2)cc1OC` (configuration not stated)?
TMEM16A inh: inactive; Kir21 inh: -0.01; KCNK9 inh: inactive; ANO1 activ: -15*; KCNK3 inh: inactive

What do the screens show for `c1ccc(N2CCN(c3nc(-c4cccs4)nc4ccccc34)CC2)cc1`?
TMEM16A inh: inactive; Kir21 inh: -0.23; KCNK9 inh: -14*; ANO1 activ: inactive; KCNK3 inh: inactive

Results for Clc1ccc(Cn2c(-c3cccnc3Cl)nc3ccccc32)cc1 ?
TMEM16A inh: inactive; Kir21 inh: -5.3*; KCNK9 inh: inactive; ANO1 activ: inactive; KCNK3 inh: inactive

Results for Cc1ccc(C)c(-c2nnc(NC(=O)Cc3ccccc3)o2)c1 ?
TMEM16A inh: inactive; Kir21 inh: 0.44; KCNK9 inh: inactive; ANO1 activ: inactive; KCNK3 inh: inactive

Results for Cc1cn2c(N)c(C=C3C=C(Cl)C(=O)C(Cl)=C3)c(=O)nc2s1 ?
Kir21 inh: -7.3; KCNK9 inh: inactive; ANO1 activ: -6.8*; KCNK3 inh: inactive

How did Cc1ccc2c(c1)CCCN2S(=O)(=O)c1cccc(C(=O)Nc2ccccc2C(=O)O)c1 do in these assays?
TMEM16A inh: 100*; Kir21 inh: -1.8; KCNK9 inh: inactive; ANO1 activ: inactive; KCNK3 inh: inactive

How did COC(=O)N/N=C/c1cc(N=Nc2ccccc2Cl)ccc1O do in these assays?
TMEM16A inh: inactive; Kir21 inh: 0.74; KCNK9 inh: -7.9*; ANO1 activ: inactive; KCNK3 inh: inactive

How did COc1ccc(N2CCN(C(=O)CN3CCN(c4nc(-c5ccc(F)cc5)cs4)CC3)CC2)cc1 do in these assays?
TMEM16A inh: 25*; Kir21 inh: 1.8; KCNK9 inh: inactive; ANO1 activ: inactive; KCNK3 inh: inactive

What do the screens show for `CCN1C(=O)[C@H]2[C@@H](c3ccc(-c4cccc(Cl)c4)cc3)N[C@@](CC(C)C)(C(=O)OC)[C@H]2C1=O`?
ANO1 activ: inactive; KCNK3 inh: inactive

How did NCCCCc1cn(CC(=O)N2CCNCC2)nn1 do in these assays?
TMEM16A inh: inactive; Kir21 inh: 0.46; KCNK9 inh: inactive; ANO1 activ: inactive; KCNK3 inh: inactive

What do the screens show for `COc1cc(/C=C2\C(=O)ON=C2c2ccccc2)cc(Br)c1O`?
TMEM16A inh: inactive; Kir21 inh: -6.6*; KCNK9 inh: inactive; ANO1 activ: inactive; KCNK3 inh: inactive

Results for CCc1ccc([C@@H]2CC=C(C(=O)O)[C@H](c3cccc(Cl)c3)N2S(=O)(=O)c2ccc(C)cc2)cc1 ?
TMEM16A inh: 100*; ANO1 activ: inactive; KCNK3 inh: inactive

What do the screens show for `Cn1c2ccccc2c(=O)c2c(=O)n(-c3ccc(F)cc3)c(C3CCCCC3)nc21`?
ANO1 activ: inactive; KCNK3 inh: inactive

Results for Cc1cccc(N2C(=O)CS/C2=N\NC(=O)c2ccc(Br)cc2)c1C ?
TMEM16A inh: inactive; Kir21 inh: -0.04; KCNK9 inh: inactive; ANO1 activ: inactive; KCNK3 inh: inactive

Results for CC(C)(C)c1ccc(C(=O)Nc2sc3c(c2C(=O)O)CCC3)cc1 ?
TMEM16A inh: 100*; Kir21 inh: -0.92; KCNK9 inh: inactive; ANO1 activ: inactive; KCNK3 inh: inactive

What do the screens show for `CCCCOc1ccc(CSC(=N)N)cc1Cl`?
TMEM16A inh: inactive; Kir21 inh: -12*; KCNK9 inh: inactive; ANO1 activ: inactive; KCNK3 inh: inactive

Results for Cc1c(OCC(=O)NC2CC(C)(C)NC(C)(C)C2)ccc2c3c(c(=O)oc12)CCC3 ?
TMEM16A inh: inactive; Kir21 inh: -4.6*; KCNK9 inh: inactive; ANO1 activ: inactive; KCNK3 inh: inactive

Results for COCCNC(=S)N(CCc1c(C)[nH]c2ccc(Cl)cc12)Cc1cccs1 ?
TMEM16A inh: 100*; Kir21 inh: 0.48; KCNK9 inh: inactive; ANO1 activ: inactive; KCNK3 inh: inactive

How did COc1ccc([C@H]2CC(=O)C=C(c3ccc4ncccc4c3)C2)cc1OC do in these assays?
ANO1 activ: inactive; KCNK3 inh: inactive

What do the screens show for `Cn1c(=O)c2c([nH]c(=S)n2CCCc2ccccc2)n(C)c1=O`?
TMEM16A inh: inactive; Kir21 inh: -1.6; KCNK9 inh: inactive; ANO1 activ: inactive; KCNK3 inh: inactive

Results for CCN(CCO)Cc1csc2ccc(C(C)(C)C)cc12 ?
TMEM16A inh: inactive; Kir21 inh: -7*; KCNK9 inh: inactive; ANO1 activ: inactive; KCNK3 inh: inactive

Results for Cc1ccc(C(=O)NCCN2C3=NC[C@H](Cc4ccc(O)cc4)N3C[C@H]2Cc2ccc(O)cc2)cc1Br ?
TMEM16A inh: inactive; Kir21 inh: 2.2; KCNK9 inh: inactive; ANO1 activ: inactive; KCNK3 inh: inactive

Results for O=C(COC(=O)C1CCN(c2ccc(C(F)(F)F)cn2)CC1)NCc1ccccc1 ?
ANO1 activ: inactive; KCNK3 inh: inactive

Results for CCc1ccccc1N(CC(=O)NC1CCCCC1)C(=O)CCC(=O)Nc1ccccn1 ?
TMEM16A inh: inactive; Kir21 inh: 1.8; KCNK9 inh: inactive; ANO1 activ: -5.8*; KCNK3 inh: inactive

How did CN(C)c1ccc(C=c2c3ccccc3n3c2c2ccccc2[n+]3C)cc1 do in these assays?
ANO1 activ: inactive; KCNK3 inh: inactive

Results for CCNC(=S)Nc1cc(Cl)ccc1Oc1ccccc1 ?
TMEM16A inh: inactive; Kir21 inh: -1.4; KCNK9 inh: inactive; ANO1 activ: inactive; KCNK3 inh: inactive

How did C=CCSC(=C(C#N)C#N)c1cc2c([nH]1)CCCC2 do in these assays?
TMEM16A inh: 100*; Kir21 inh: -0.29; KCNK9 inh: inactive; ANO1 activ: inactive; KCNK3 inh: inactive

How did Cc1ccc(-c2c3c(nc4sc(C(N)=O)c(N)c24)CCC3)cc1 do in these assays?
TMEM16A inh: inactive; Kir21 inh: 0.57; KCNK9 inh: inactive; ANO1 activ: inactive; KCNK3 inh: inactive

How did COc1ccc(CCNS(=O)(=O)c2ccc(-n3cnnn3)c(OC)c2)cc1OC do in these assays?
TMEM16A inh: inactive; Kir21 inh: -0.66; KCNK9 inh: inactive; ANO1 activ: -31*; KCNK3 inh: inactive
